Out of some 420,000 compounds screened, about 50,000 (12%) were called active. Inconclusive results (about 26%) are left out. Calls come from the whole dose curve; as a rule, active = well fitted inhibition curve with a large enough effect; inconclusive = small, poorly fitted or top-dose-only effect; inactive = flat fitted curve, though single readings scatter. The sample as a whole holds a higher share of actives than the screen did.
% is set by controls: 0 for no effect and ±100 for the full control effect; potency is the fitted concentration of half-maximal effect.

The experiment can be described thus: qHTS for Inhibitors of human tyrosyl-DNA phosphodiesterase 1 (TDP1): qHTS in cells in presence of CPT. Note: nearly all actives have a fitted effect of over 55% in size. The settings on record: chicken DT40 Tdp1-/-;hTDP1 cells + 20 nM CPT, ATP luminescence, 48 h; series mostly up to 46.2 µM; activity change, negative = growth inhibition: at the top concentration. A digest of the protocol: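 Cell growth measured by CellTiter-Glo luminescence after a minimum 48 h, 37 C compound exposure with 20 nM CPT in Tdp1-knockout DT40 cells stably expressing hTDP1, seeded 400/well; qHTS titration format.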
With `Cc1ccc(N2C(=O)C3C4C=CC(CC4)C3C2=O)cc1Br` (stereo not given), the “activity change, negative = growth inhibition” value was 18.5% (inactive). In the case of `CC(C)CCOc1ccc(C(=O)C[N+]2(C)CCOCC2)cc1`, the Potency is 20.6 µM (active). As for `CCOc1ccccc1NC(=O)CCc1nnc2ccc(NCc3ccco3)nn12`, the “activity change, negative = growth inhibition” value is -5.44% (inactive). Turning to `Cc1cccc(C(=O)c2cccc(C)c2)c1`, the “activity change, negative = growth inhibition” value was -27.9% (inactive). The same measure, in the same setting: with `O=C(NCCC1CCCCN1S(=O)(=O)c1ccc(F)cc1)C(=O)NC1CC1` (stereo not given) the figure was 0.311% (inactive). Take `O=C1/C(=C\c2cccnc2)CN(Cc2ccccc2)C/C1=C\c1cccnc1`: the Potency was 5.17 µM (active). For the molecule `CCc1ccc(C(=O)OCC(=O)NCC(F)(F)F)cc1`, the “activity change, negative = growth inhibition” value was 0.645% (inactive). For `COc1ccccc1NC(=O)c1oc2ccccc2c1NC(=O)COc1ccccc1OC`, the “activity change, negative = growth inhibition” value is -15.5% (inactive). With `CN1CCN(C(=O)N2c3ccccc3CCc3ccccc32)CC1`, the “activity change, negative = growth inhibition” value was 18.3% (inactive). As for `C=CCOc1cccc(CNCc2cccnc2)c1`, the “activity change, negative = growth inhibition” value was -0.189% (inactive).

With `CC(NC(=O)C(C)(C)C)C(c1cccs1)N1CCN(Cc2ccccc2)CC1` (stereo not given), the Potency is 20.6 µM (active). With `Cc1cccc(NC(=O)C(C)SCc2ccccc2)c1` (stereo not given), the “activity change, negative = growth inhibition” value was -16.9% (inactive).

Turning to `COc1ccc(N2CCN(C(=O)[C@@H](NC(=O)c3cc(OC)cc(OC)c3)C(C)C)CC2)cc1`, the Potency is 14.6 µM (active).

With `CC(=O)Nc1ccc(S(=O)(=O)N(C)c2ccc(OCC(=O)OCC(=O)N3CCCCC3)cc2)cc1`, the “activity change, negative = growth inhibition” value is 5.25% (inactive). Turning to `CCOC(=O)c1cccc(NS(=O)(=O)c2cc(-c3cnc(C)o3)ccc2OC)c1`, the Potency was 10.3 µM (active).

As for `O=C(COc1ccccc1)NCCc1nc2ccccc2[nH]1`, the “activity change, negative = growth inhibition” value is -7.59% (inactive).

As for `Cc1c(CNC2CCCCC2)c(C(=O)O)c(C)n1Cc1cccc(Cl)c1`, the “activity change, negative = growth inhibition” value was -21.2% (inactive). In the case of `O=C(COC(=O)c1ccccc1SCC(=O)NC1CCCCC1)NC1CCCCC1`, the “activity change, negative = growth inhibition” value was 3.2% (inactive). For `COc1ccc(Nc2cc(=O)n(-c3ccccc3)c3c2c(=O)n(C)c(=O)n3C)cc1`, the “activity change, negative = growth inhibition” value is 16% (inactive). As for `NC(=O)c1ccc(Nc2ccc3nonc3c2[N+](=O)[O-])cc1`, the “activity change, negative = growth inhibition” value is 0.436% (inactive). On to `S=C(Nc1cccc(Br)c1)N1CCn2cccc2C1c1cccnc1` (stereo not given), for which the “activity change, negative = growth inhibition” value is -26.3% (inactive). In the case of `COc1ccc(C(=O)NCc2cn3ccccc3n2)cc1`, the “activity change, negative = growth inhibition” value is -7.24% (inactive). As to `Cc1ccc(CSCCNC(=O)CN(c2ccc(F)cc2)S(C)(=O)=O)cc1`, the “activity change, negative = growth inhibition” value is -6.25% (inactive). With `COc1nc(N(C)C)nc(N2CC(=O)N(CCNS(=O)(=O)c3ccc(C)cc3)C2=N)n1`, the “activity change, negative = growth inhibition” value is 17.4% (inactive).

For the molecule `Cc1ccc(Cl)cc1NC(=O)C1CCN(S(C)(=O)=O)CC1`, the Potency is 6.51 µM (active). Regarding `CCCc1ccc(-c2c(C)sc(NC(=O)c3ccnn3C)c2C#N)cc1`, the Potency is 23.1 µM (active). For `COC(=O)C1=NNC2(c3ccc(C)cc3)C(=O)N(c3cccc(C)c3C)C(=O)C12` (stereo not given), the “activity change, negative = growth inhibition” value is -9.35% (inactive). For the molecule `CCc1[nH]nc(C(=O)N2CCCC(CNS(=O)(=O)c3cccs3)C2)c1C` (stereo not given), the “activity change, negative = growth inhibition” value was -13.1% (inactive). The same measure, in the same setting: with `CCc1nc(SCC(=O)NNC(=O)c2ccc(C)cc2)c2ccccc2n1` the figure was -13.1% (inactive). Consider `CC(=O)c1ccc(Oc2cc(C)nc(-n3nc(C)cc3C)n2)cc1`, for which the Potency is 0.731 µM (active). `C/C=C/C(=O)OCC(=O)Nc1ccc(F)cc1Cl`: the “activity change, negative = growth inhibition” value is -15.8% (inactive).

Consider `CC1CCCCC1NC(=O)CSc1nnc(-c2ccncc2)n1CCCN(C)C` (stereo not given), for which the “activity change, negative = growth inhibition” value was 10.5% (inactive). In the case of `Cc1oc2c(F)c(F)c(F)c(F)c2c1S(=O)(=O)Nc1cccc(C(F)(F)F)c1`, the Potency is 11.6 µM (active).

On to `CNc1nc(-c2ccccc2)cc(-c2ccccc2)n1`, for which the “activity change, negative = growth inhibition” value was 2.21% (inactive).

Take `COc1ccc(C(=O)NC(=S)NNC(=O)c2c(-c3ccccc3)noc2C)cc1`: the “activity change, negative = growth inhibition” value is -13.7% (inactive). In the case of `Cc1nc2scc(-c3cccs3)c2c(=O)n1N`, the “activity change, negative = growth inhibition” value is 0.389% (inactive). On the same count and under the same terms, next, `COc1cccc2c(O)cc(=O)n(C)c12`: -20.6% (inactive). Still for that read-out and setting: next, `Cc1ccccc1/C=C\c1nc(O)c([N+](=O)[O-])c(=O)[nH]1`: 1.6% (inactive); `CCCOC(=O)Cc1c(O)c2ccccc2[nH]c1=O`: -11.3% (inactive). Take `N#Cc1cccc(CN2CCC(=O)N(CCO)CC2)c1`: the “activity change, negative = growth inhibition” value was 4.69% (inactive).

With `COc1cc2c(cc1OC)CN(CC(=O)Nc1ccc(F)cc1)CC2`, the “activity change, negative = growth inhibition” value was 0.106% (inactive). In the case of `CCOC(=O)c1cnc(-c2ccccc2)nc1Oc1ccc(C)cc1`, the “activity change, negative = growth inhibition” value is -22.3% (inactive). On to `O=C(CN1CCCCC1)Nc1ccccc1C(=O)NC1CC1`, for which the “activity change, negative = growth inhibition” value was 13.4% (inactive). Take `Cc1ncc([N+](=O)[O-])n1CCOC(=O)c1ccc(Br)cc1`: the “activity change, negative = growth inhibition” value was 5.56% (inactive). Same read-out and setting: with `CC(=O)N1N=C(c2ccccc2)OC1c1cccnc1` (stereo not given) the figure was -0.38% (inactive).

As to `C=CCn1c(CSc2nc3ccccc3s2)nnc1SCC(=O)NCc1ccco1`, the “activity change, negative = growth inhibition” value is 3.96% (inactive). With `CC(C)N(C(=O)Cn1cc(SCC(=O)N2CCCC2)c2ccccc21)C(C)C`, the “activity change, negative = growth inhibition” value is 10.2% (inactive).

In the case of `O=C(COc1ccccc1)Nc1cc2c3c(c1)CC(=O)N3CCC2`, the “activity change, negative = growth inhibition” value is -29.3% (inactive). For the molecule `CC1CN(Cc2ccccc2)C(=S)NC1=O` (stereo not given), the “activity change, negative = growth inhibition” value is 7.52% (inactive).

For `CCN(CC)S(=O)(=O)c1ccc(N(C)Cc2cccc(OC)c2OC)nc1`, the Potency is 23.1 µM (active). `CCOc1ccc(CNCCSc2nnnn2C)cc1`: the “activity change, negative = growth inhibition” value was 4.21% (inactive). For `O=C(Cc1cccc2ccccc12)NCCC1=CCCCC1`, the “activity change, negative = growth inhibition” value was -28.8% (inactive). `Cc1ccc(-c2nc3ccccc3[nH]c2=O)cc1`: the “activity change, negative = growth inhibition” value was 1.57% (inactive). Take `c1ccc(-n2cccc2)c(N2CCCCC2)c1`: the “activity change, negative = growth inhibition” value was -16.6% (inactive). As for `O=C(COC(=O)c1ccco1)Nc1ccc(Cl)cn1`, the “activity change, negative = growth inhibition” value is -20.4% (inactive).
